E coli growth-1: E. coli growth inhibition. Escherichia coli growth, OD600, 23 h; stronger effect = lower value. OD600 absorbance (test concentration not listed). 330,000 tested, 0.21% active. AID 1053175;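 active means OD600 absorbance below the run mean of sample wells minus 3.6 SD, in any replicate, cut at about 0.56 in these data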
p-CIP stab down: compounds decreasing mouse p/CIP protein stability. 290,000 tested, 0.01% active. F442A p/CIP-EGFP cells, EGFP fluorescence, 16 h. decrease of EGFP signal, % at 10 µM;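 active means EGFP signal decrease of at least 30% at 10 µM or well 3 SD below plate mean, unless failing retest; inactive means the rest, including hits failing retest or dose response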
Target sequence (Q05BA5 1-1403): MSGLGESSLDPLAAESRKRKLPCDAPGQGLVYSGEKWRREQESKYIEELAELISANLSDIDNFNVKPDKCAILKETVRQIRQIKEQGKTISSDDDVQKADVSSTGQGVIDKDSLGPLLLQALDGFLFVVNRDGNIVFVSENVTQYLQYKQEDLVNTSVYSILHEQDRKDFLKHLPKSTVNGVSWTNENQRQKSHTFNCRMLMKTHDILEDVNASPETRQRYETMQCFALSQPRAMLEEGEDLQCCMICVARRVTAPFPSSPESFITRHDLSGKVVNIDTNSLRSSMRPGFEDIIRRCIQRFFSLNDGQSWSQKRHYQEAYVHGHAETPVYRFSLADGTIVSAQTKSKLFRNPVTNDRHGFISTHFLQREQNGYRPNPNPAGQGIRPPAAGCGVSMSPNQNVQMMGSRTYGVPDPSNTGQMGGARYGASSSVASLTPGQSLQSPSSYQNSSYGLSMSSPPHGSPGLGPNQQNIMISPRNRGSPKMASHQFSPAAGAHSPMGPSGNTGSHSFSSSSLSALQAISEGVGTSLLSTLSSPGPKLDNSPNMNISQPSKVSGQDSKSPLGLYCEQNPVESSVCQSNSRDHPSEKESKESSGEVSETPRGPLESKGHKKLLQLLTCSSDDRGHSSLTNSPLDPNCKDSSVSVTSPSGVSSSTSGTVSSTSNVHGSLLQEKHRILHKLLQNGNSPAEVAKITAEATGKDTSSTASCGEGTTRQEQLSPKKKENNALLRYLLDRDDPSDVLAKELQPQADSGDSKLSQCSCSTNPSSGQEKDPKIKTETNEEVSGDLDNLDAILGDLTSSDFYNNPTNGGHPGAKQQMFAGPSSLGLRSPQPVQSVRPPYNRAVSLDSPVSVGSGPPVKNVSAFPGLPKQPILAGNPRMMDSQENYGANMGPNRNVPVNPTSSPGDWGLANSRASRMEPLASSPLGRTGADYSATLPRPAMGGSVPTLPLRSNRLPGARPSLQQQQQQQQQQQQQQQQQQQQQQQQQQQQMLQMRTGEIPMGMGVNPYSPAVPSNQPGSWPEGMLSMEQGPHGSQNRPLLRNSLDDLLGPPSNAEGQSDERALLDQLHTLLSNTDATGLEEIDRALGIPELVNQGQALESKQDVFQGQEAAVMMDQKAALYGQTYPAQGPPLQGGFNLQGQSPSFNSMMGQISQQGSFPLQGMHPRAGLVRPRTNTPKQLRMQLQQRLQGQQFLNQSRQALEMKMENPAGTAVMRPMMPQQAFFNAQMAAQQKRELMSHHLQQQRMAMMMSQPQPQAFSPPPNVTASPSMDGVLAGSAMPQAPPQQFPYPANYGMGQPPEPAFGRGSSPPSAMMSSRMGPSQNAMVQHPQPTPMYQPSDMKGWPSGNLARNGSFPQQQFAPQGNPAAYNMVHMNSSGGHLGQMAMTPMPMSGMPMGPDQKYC
AddAB inh: less growth of phage-infected E. coli with AddAB | E. coli expressing H. pylori AddAB, absorbance growth | inhibition, % at 11.9 µM | 330,000 tested, 0.29% active | AID 435030; in the data active means inhibition above about 12%
Tat export inh: blocks Tat-dependent protein export in E. coli; 340,000 tested, 0.036% active; E. coli MC4100 TorA-mCherry Tat export, fluorescence; AID 488895; inhibition, % at 10 µM;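 active means mean replicate inhibition at least 50% and at least half of replicates individually reaching 50%; inconclusive means only one of the two criteria met; inactive means neither criterion met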;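 further: exported cargo escapes ClpAP degradation while cytoplasmic cargo is degraded and loses fluorescence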
E coli growth-2: counter-screen for AddAB inhibitors: E. coli growth inhibition; inhibition, % at 11.9 µM; E. coli V3065 growth, OD600 absorbance, 18 h; 330,000 tested, 0.27% active;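 active means inhibition above the campaign's mean inhibition across all tested compounds plus 3 SD, cut at about 9.9% in these data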;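 further: uninfected addAB+ strain grown without phage in ampicillin broth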
phage Ecoli inh: E. coli growth loss with phage present. growth absorbance. inhibition, % at 11.9 µM. 360,000 tested, 0.26% active. AID 651602; in the data active means inhibition above about 11%
RecBCD conf: confirmation: growth loss of phage-infected RecBCD+ E. coli (RecBCD inhibitor screen). shares compounds with phage Ecoli inh. E. coli V66 + T4 2- phage, growth OD. inhibition, % at 11.9 µM. 890 tested, 45% active. AID 651982;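 active means mean inhibition over triplicates exceeding the hit threshold derived in the original primary screen, cut at about 11% in these data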
Ecoli viability: bacterial viability inhibition counter-screen for RecBCD. shares compounds with phage Ecoli inh. E. coli viability, absorbance (OD) growth. inhibition, % at 11.9 µM. 890 tested, 29% active. AID 651983; in the data active means inhibition above about 20%;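 further: E. coli strain V66 grown with compound alone and no phage infection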
AddAB counter: growth loss of phage-infected AddAB E. coli, RecBCD counter-screen; AID 651984; E. coli expressing H. pylori AddAB + T4 phage, OD growth; gene 2 mutant T4, recBCD-deleted host; shares compounds with phage Ecoli inh; inhibition, % at 11.9 µM; 890 tested, 45% active;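 active means mean inhibition above the solvent-only control wells' mean plus 3 SD, cut at about 22% in these data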;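 further: higher means less bacterial growth from phage killing when AddAB is blocked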
Numbers stand for hits. In the library only some 0.51% were active in any assay of this set; here they are far more common.

Results for COc1ccc(C(=O)NNC(=S)NC(=O)/C=C/c2cccs2)cc1 ?
E coli growth-1: inactive; p-CIP stab down: inactive; AddAB inh: inactive; Tat export inh: inactive; E coli growth-2: inactive; phage Ecoli inh: inactive

How did O=C(NC(Nc1nc2ccc([N+](=O)[O-])cc2s1)(C(F)(F)F)C(F)(F)F)c1cccnc1 do in these assays?
E coli growth-1: inactive; p-CIP stab down: inactive; AddAB inh: inactive; Tat export inh: inactive; E coli growth-2: inactive; phage Ecoli inh: inactive

What do the screens show for `O=C(N/N=C/c1ccc([N+](=O)[O-])o1)c1ccc2c(c1)OCO2`?
p-CIP stab down: inactive; Tat export inh: inactive; phage Ecoli inh: 11.1; RecBCD conf: 12.3; Ecoli viability: inactive; AddAB counter: 102.5

Results for CCC(=O)NC(c1ccc(OC)c(OC)c1)c1cc(Cl)c2cccnc2c1O (stereo unspecified) ?
E coli growth-1: inactive; p-CIP stab down: inactive; Tat export inh: inactive; phage Ecoli inh: 15.2; RecBCD conf: inactive; Ecoli viability: inactive; AddAB counter: inactive

What do the screens show for `COC(=O)c1cc(CNC(=O)c2ccc(O)c(Cl)c2)ccc1OC`?
E coli growth-1: inactive; p-CIP stab down: inactive; AddAB inh: inactive; Tat export inh: inactive; E coli growth-2: inactive; phage Ecoli inh: inactive

What do the screens show for `C[C@H](CO)N1C[C@H](C)[C@@H](CN(C)C)OCc2cnnn2CCCC1=O`?
phage Ecoli inh: inactive

Results for CN(C)c1ccc(C=c2sc3nc(-c4ccccc4)nn3c2=O)cc1 ?
E coli growth-1: inactive

Results for O=C(Nc1cccc([N+](=O)[O-])c1)c1ccc([N+](=O)[O-])o1 ?
phage Ecoli inh: 20.5; RecBCD conf: 14.8; Ecoli viability: inactive; AddAB counter: 89.8

How did Cc1ccc(C(=O)NNC(=O)c2cc3ccccc3cc2O)cc1 do in these assays?
E coli growth-1: inactive; p-CIP stab down: inactive; AddAB inh: inactive; Tat export inh: inactive; E coli growth-2: inactive; phage Ecoli inh: inactive

What do the screens show for `COc1cc(C2Nc3cc(Cl)c(S(N)(=O)=O)cc3S(=O)(=O)N2)cc(OC)c1OC` (stereo unspecified)?
E coli growth-1: inactive; p-CIP stab down: inactive; AddAB inh: inactive; Tat export inh: inactive; E coli growth-2: inactive; phage Ecoli inh: inactive

How did Nc1nc(N)c2cc(S(=O)(=O)c3ccc4ccccc4c3)ccc2n1 do in these assays?
phage Ecoli inh: 28.4; RecBCD conf: 101.4; Ecoli viability: 99.2; AddAB counter: 101.0

What do the screens show for `Cn1c(NC(=O)CCc2ccccc2)cc(=O)n(C)c1=O`?
E coli growth-1: inactive; p-CIP stab down: inactive; AddAB inh: inactive; Tat export inh: inactive; E coli growth-2: inactive; phage Ecoli inh: inactive

How did Oc1c(C(Nc2nccs2)c2ccc(C(F)(F)F)cc2)ccc2cccnc12 (stereo unspecified) do in these assays?
E coli growth-1: inactive; p-CIP stab down: inactive; Tat export inh: inactive; phage Ecoli inh: inactive

Results for COc1ccc(C(=O)N/N=C(\C)c2ccccn2)cc1OC ?
p-CIP stab down: inactive; AddAB inh: inactive; Tat export inh: inactive; E coli growth-2: inactive; phage Ecoli inh: inactive

Results for O=C(NC(Nc1nc2ccc([N+](=O)[O-])cc2s1)(C(F)(F)F)C(F)(F)F)c1ccccc1Cl ?
E coli growth-1: inactive; p-CIP stab down: inactive; AddAB inh: 14.4; Tat export inh: inactive; E coli growth-2: 11.2; phage Ecoli inh: 14.8; RecBCD conf: inactive; Ecoli viability: inactive; AddAB counter: inactive

Results for CCC(C)(C(=O)NC1CCCCC1)N(Cc1cccs1)C(=O)c1ccc(=O)[nH]c1 (stereo unspecified) ?
E coli growth-1: inactive; p-CIP stab down: inactive; AddAB inh: inactive; Tat export inh: inactive; E coli growth-2: inactive; phage Ecoli inh: 11.9; RecBCD conf: inactive; Ecoli viability: inactive; AddAB counter: inactive

Results for COCCN(C(=O)C1=COCCO1)c1c(N)n(CC(C)C)c(=O)[nH]c1=O ?
E coli growth-1: inactive; AddAB inh: inactive; Tat export inh: inactive; E coli growth-2: inactive; phage Ecoli inh: inactive

Bioassay records (PubChem BioAssay)
